Experimental findings from PubChem BioAssay AID2148 (The Scripps Research Institute Molecular Screening Center, 2009) are described below.

Structures are written as SMILES. Screen size: about 2,400 compounds; about 1,500 (62%) were called active. Cut-off read from the data, not from the text of the source: active = inhibition above about 22%; inactive = the rest. So high a share suggests a set chosen from earlier hits. Only a sample is shown.

This assay has as its target Melanin-concentrating hormone receptor 1 (Homo sapiens) (UniProt Q99705). As to the kind of experiment: MCHR1 antagonists in cells, counter-screen for GPR7 antagonist project, cell-based, fluorescence, human (AID 2148).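 Note: 0% = vehicle with agonist and 100% = vehicle without agonist.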 To be noted: MCHR1-expressing cells, fluorescence antagonist assay; at 4.4 µM; hits give high values.
One may read the inhibition as the relative decrease from the control value, in per cent. On to `CCOc1ccc(Cn2nnc(C(=O)NCc3ccccc3)c2N)cc1`, for which the inhibition is 51.5% (active).
With `CCc1ccc(OCC2c3cc(OC)c(OC)cc3CCN2C(C)=O)cc1` (centres undefined), the inhibition was 29.6% (active).
On to `CN(C)CCCN(C(=O)c1ccc(S(=O)(=O)N2CCCc3ccccc32)cc1)c1nc2ccc(F)cc2s1`, for which the inhibition is 72.1% (active).
As to `O=C(Nc1nc(-c2ccc3c(c2)OCO3)cs1)c1ccncc1`, the inhibition is 67.8% (active).
With `O=C(COc1ccccc1)NCc1ccc2c(c1)OCO2`, the inhibition is 1.89% (inactive).
As for `Cc1ccccc1Nc1nnc(SCC(=O)c2cc3ccccc3o2)s1`, the inhibition was 10.6% (inactive).
With `COc1cc(OC)c(-n2cc(-c3ccc(Cl)cc3)[nH]c2=O)cc1Cl`, the inhibition was 53.2% (active).
`O=S(=O)(c1ccc(OCC(O)CN2CCN(c3ccccc3Cl)CC2)cc1)N1CCOCC1` (centres undefined): the inhibition was 38.9% (active).
For `C=CCNC(=O)COC(=O)c1ccccc1C(=O)N(C)C1CCCCC1`, the inhibition was -2.95% (inactive).
As to `CCc1ccc(NC(=O)c2ccc(Cn3cc([N+](=O)[O-])cn3)cc2)cc1`, the inhibition was 35.1% (active).
For `O=C(NCCNc1ccc([N+](=O)[O-])cc1Cl)c1ccccc1F`, the inhibition was 35.2% (active).
On to `O=[N+]([O-])/C=C/c1ccc2c(ccn2Cc2ccccc2)c1`, for which the inhibition was 104% (active).
Regarding `COc1ccc(C(=O)CSc2nnc(COc3ccccc3)n2Cc2ccco2)cc1`, the inhibition is 38.8% (active).
As to `O=C(NC(=O)c1ccccc1)Nc1ccccc1O`, the inhibition is 14.3% (inactive).
As to `Cc1c(CCO)c(=O)n(-c2ccccc2)n1S(=O)(=O)c1ccc(F)cc1`, the inhibition was -12.3% (inactive).
The same measure for `Cc1ccc(NC(=O)CN2C(=O)NC(C)(c3ccc(Cl)cc3)C2=O)c(Br)c1` (centres undefined): 6.97% (inactive).
Consider `CC(=O)N1CCCc2cc(S(=O)(=O)N3CCCC(C(=O)N4CCN(c5cccc(Cl)c5)CC4)C3)ccc21` (centres undefined), for which the inhibition was 71.3% (active).
`Cc1cc(OC(C)C(=O)NC2CC(C)(C)NC(C)(C)C2)c2c(C)cc(=O)oc2c1` (centres undefined): the inhibition is -9.17% (inactive).
The result for `CCc1ccc2nc(N(CCCN(C)C)C(=O)c3ccc4c(c3)OCCO4)sc2c1` reads 31.3% (active).
On to `COc1ccccc1N1CCN(c2ncnc3sc(C)c(-c4ccccc4)c23)CC1`, for which the inhibition is 56.4% (active).
As to `CCOC(=O)C1CSC(CC(=O)Nc2ccc(OCC)cc2)C(=O)N1` (centres undefined), the inhibition was 3.62% (inactive).
Consider `COc1ccc(NS(=O)(=O)c2ccc(NC(=S)NC(=O)CC(C)C)cc2)cc1`, for which the inhibition was 58.1% (active).
Consider `O=C(Nc1ccc2c(c1)OCO2)C1CC(c2c(F)cccc2Cl)=NO1` (centres undefined), for which the inhibition was 2.22% (inactive).
With `C=CCC1(CC=C)CCCN1C(=O)c1cc(COc2ccc(-n3cncn3)cc2)on1`, the inhibition was 55.2% (active).
